# From PubChem BioAssay
# This is a sample that favours compounds with a hit; in the whole collection about 10% have one here.
# GLA inh pH 4.5: alpha-galactosidase A (human) inhibition, pH 4.5; purified enzyme, 4-MU-alpha-Gal fluorescence, pH 4.5; activity change, negative = inhibition, % at 105 µM; 230,000 tested, under 10 active; AID 1467;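 note: 0% = full activity with enzyme and -100% = basal without enzyme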
# ALDH1A1 block: inhibitors of human aldehyde dehydrogenase 1A1. Purified ALDH1A1, NADH fluorescence, propionaldehyde substrate. Potency, µM (series often up to 75.3 µM), for inactives: top-dose activity, negative = inhibition, hits mostly inhibitors. 220,000 tested, 7.3% active; active = well fitted inhibition curve with a large enough effect, not every such curve was filed as active; inconclusive = small, poorly fitted or top-dose-only effect, or another doubt; inactive = no such curve, though single readings can be large or run the other way;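 note: potency is the fitted concentration of half-maximal effect; plate controls were no enzyme wells and a reference inhibitor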
# HPGD block: HPGD (human) dehydrogenase inhibition. purified HPGD, NADH fluorescence kinetic, PGE2 substrate. Potency, µM, inactives show at the highest dose activity change, negative = inhibition, actives largely listed as inhibitors. 150,000 tested, 4.3% active. AID 894; active = well fitted inhibition curve with a large enough effect, not every such curve was filed as active; inconclusive = small, poorly fitted or top-dose-only effect, or another doubt; inactive = no such curve, though single readings can be large or run the other way; note: potency is the fitted concentration of half-maximal effect
# Target sequence (P15428 whole entry, looked up): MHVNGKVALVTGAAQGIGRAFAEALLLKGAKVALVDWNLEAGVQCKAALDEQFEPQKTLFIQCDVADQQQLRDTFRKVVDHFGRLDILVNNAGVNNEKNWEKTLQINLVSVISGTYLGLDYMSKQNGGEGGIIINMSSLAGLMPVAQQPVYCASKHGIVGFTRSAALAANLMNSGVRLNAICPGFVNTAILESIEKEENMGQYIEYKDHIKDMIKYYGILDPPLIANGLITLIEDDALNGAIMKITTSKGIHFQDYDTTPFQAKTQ
#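 NADH formation kinetics: reaction with 30 uM PGE2 and 1 mM NAD+ (final), 20 nM enzyme, Tris-HCl pH 8 with Tween 20, after 15 min compound preincubation at room temperature. Fluorescence change, last versus first of five reads.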
# PNC inhibitor: perinucleolar compartment assembly inhibition | PC3M PTB-GFP, PNC prevalence imaging, 16 h; hits give low values | activity change (PNC), negative = inhibition, % at 10 µM | 140,000 tested, 3.1% active;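 active = readout at or below -70, meaning at least 70% loss of cells showing the perinucleolar compartment, a nuclear body marking cancer cells; inconclusive = readout between -30 and a set limit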;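 note: plate controls were DMSO wells for no effect and camptothecin positive control wells for full effect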
#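 Compounds are pinned in duplicate onto adhered PC3M cells stably expressing GFP-tagged PTB and incubated 16 h at 37 C. Cells are then fixed, nuclei stained with Hoechst, and PNC-positive cells counted.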
# aGal spleen mod: inhibitors or activators of human alpha-galactosidase in spleen homogenate. P06280. human spleen homogenate, 4MU-alpha-Gal fluorescence, 40 min. Potency, µM (series often up to 80 µM), for the others: at the highest dose activity change, negative = inhibition, hits mostly inhibitors. 240,000 tested, 0.008% active. AID 2107;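 note: potency is the fitted concentration of half-maximal effect; 0% = enzyme with vehicle and -100% = no enzyme basal signal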
# Target sequence (P06280 32-429 limits assumed): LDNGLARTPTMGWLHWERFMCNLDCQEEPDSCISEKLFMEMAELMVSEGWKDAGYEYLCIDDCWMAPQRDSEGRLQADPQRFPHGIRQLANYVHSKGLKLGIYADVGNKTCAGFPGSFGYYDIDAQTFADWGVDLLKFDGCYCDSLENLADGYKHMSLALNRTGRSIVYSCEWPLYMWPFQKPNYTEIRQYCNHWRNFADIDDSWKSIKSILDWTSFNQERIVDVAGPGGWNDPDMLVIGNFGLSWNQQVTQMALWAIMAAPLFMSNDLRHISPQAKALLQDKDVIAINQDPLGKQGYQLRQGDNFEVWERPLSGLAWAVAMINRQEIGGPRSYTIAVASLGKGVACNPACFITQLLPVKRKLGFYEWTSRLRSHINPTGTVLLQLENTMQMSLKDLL
#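 qHTS titration in buffer at pH 5.0. Alpha-galactosidase activity in spleen homogenate was measured via 4-methylumbelliferone release from 1 mM fluorogenic substrate after 40 min at 37C and a pH 10 stop. AC50 came from Hill fits of control-normalized data.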
# ALOX12 inhib: 12-hLO (ALOX12) enzyme inhibition | P18054 | purified 12-hLO, xylenol orange hydroperoxide absorbance | Potency, µM (highest dose often 57.1 µM), for inactives: top-dose activity change, negative = inhibition, usual class: inhibitors | 150,000 tested, 0.12% active; note: potency is the fitted concentration of half-maximal effect; nearly all actives have a fitted effect of over 55% in size
#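 Xylenol orange chromogenic assay: hydroperoxide from 12hLO oxidises Fe(II), giving red-shifted Fe(III)-XO absorbance. Conditions: 150 nM enzyme, 40 uM arachidonic acid, 25 mM Hepes pH 7.0, 0.01% Triton X-100, 30 min, room temperature.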
# The depositor's hits bear a star; ? = inconclusive; . = no result given; ! = not confirmed by another sample; [ ] = another dose, or the depositor's remark. Unless noted, calls come from the whole dose curve; as a rule, active = well fitted curve in the direction sought with a large enough effect; inconclusive = small, poorly fitted or top-dose-only effect, or another doubt; inactive = no such curve, though single readings can be large; an effect the other way counts as inactive or inconclusive. Unless noted, % is set by controls: 0 for no effect and ±100 for the full control effect.
SMILES,GLA inh pH 4.5,ALDH1A1 block,HPGD block,PNC inhibitor,aGal spleen mod,ALOX12 inhib
COc1ccccc1CNc1cc(-c2ccccc2Cl)ncn1,.,-7.0%,.,.,0.7%,.
CCOC(=O)c1c(C)[nH]c(/C(C)=N/O)c1C,-5.4,-14.1%,?,-1.9,?,-5.7%
Cc1cccc(N2C(=O)CC(N3CCN(C(=O)c4ccccc4)CC3)C2=O)c1 (configuration not stated),3.8,25.1µM*,-11.2%,10.4,-0.1%,-5.9%
O=C(O)/C=C/c1ccc(S(=O)(=O)N2CCN(CCN3C(=O)C4C5C=CC(C5)C4C3=O)CC2)cc1 (configuration not stated),9.8,.,.,.,1.5%,.
COc1ccc(/C=C/N(CCc2ccc(OC)c(OC)c2)C(=O)c2ccccn2)cc1,.,?,.,.,1.3%[17.5 µM],.
CCCCn1c(SCC(=O)N2CCCCC2)nc2cc(S(N)(=O)=O)ccc21,3.8,?,-19.6%,2.7,8.4%,3.2%
C=CCNC(=O)c1ccc(C)cc1Cl,-1.4,6.6%,3.98µM*,11.4,1.8%,7.2%
Cc1nc(Cl)c2c(n1)N(CC(N)=O)C(=O)CO2,1.7,6.9%,-6.3%,-109.0*,-7.8%,3.9%
COC(=O)C(C)CCCC(C)CCCC(C)CCCC(C)C (configuration not stated),.,.,.,.,-2.4%,.
Fc1cccc(-c2csc(-c3ccno3)n2)c1,-8.1,22.4µM*,.,.,-3.6%,.
O=C(CSc1ccc(-c2ccco2)nn1)N1CCCC1,-1.5,?,.,.,0.6%,.
O=C(CSc1nc(-c2ccccc2)ns1)N1CCOCC1,?,12.6µM*,.,.,0.0%,.
CCCC(C)c1nnc(NC(=O)C2CCCO2)s1 (configuration not stated),9.0,3.55µM*,11.2µM*,-8.3,-2.3%,5.3%
O=C(c1csnn1)N1CCC[C@@]2(CCN(c3ccccn3)C2)C1,.,0.2%,-11.0%,.,-1.2%,7.4%
O=C1[C@H]2[C@H]3[C@H](O)[C@H](O)C/C(=N/OC[C@@H](O)COCc4ccco4)[C@H]3CC[C@@H]2C(=O)N1c1cccc(Oc2ccccc2)c1,.,7.9%[13.5 µM],.,.,0.9%[17.5 µM],.
COCCNC(=O)/C(C#N)=C/c1ccc(OC(=O)c2cccs2)c(OC)c1,-12.0,?,.,.,-2.8%,.
O=C(Oc1ccc(Br)cc1)c1n[nH]c(=O)c2ccccc12,-0.9,?,.,.,0.8%,.
CC1=NN(Cc2ccccc2)C(=O)C1C(c1ccccc1)C(C#N)C#N (configuration not stated),5.2,?,31.6µM*,102.3,-11.8%,-6.1%
COC(=O)C1=C(C(=O)OC)N2C=CC=CC2(C)C(C(=O)OC)=C1C(=O)OC (configuration not stated),6.8,-7.4%,35.5µM*,?,6.3%,-20.2%
O=C(COC(=O)C12CC3CC(CC(C3)C1)C2)Nc1nc2c(F)c(F)c(F)cc2s1,-1.5,-0.2%,-7.3%,22.1,-9.6%,0.7%
CCN(CC)C(=O)c1ccc(S(=O)(=O)N2CCC(c3nc4ccccc4s3)CC2)cc1,-0.5,-5.1%,-21.2%,-100.0*,-3.1%,3.5%
COc1ccc2cc(/C=N/NC(=O)CN(c3ccccc3C)S(=O)(=O)c3ccccc3)c(Cl)nc2c1,-14.6,?,?,17.1,4.1%,-0.3%
COc1ccc(Br)cc1CN1CCN(C(=O)c2ccc(F)cc2)CC1,0.9,?,.,.,-7.5%,.
Cn1ccnc1Sc1ccccc1[N+](=O)[O-],0.5,-4.6%,.,.,2.0%,.
COc1cc(OC)cc(-c2nnc3n2N=C(c2c(OC)cccc2OC)CS3)c1,.,.,.,.,2.9%,.
SMILES,GLA inh pH 4.5,ALDH1A1 block,HPGD block,PNC inhibitor,aGal spleen mod,ALOX12 inhib
O=C(CCCc1nc2ccccc2s1)NCc1ccccc1F,2.8,?,31.6µM*,3.4,-3.6%,0.7%
CCCCCn1c(SC(C)C(C)=O)nc2c1c(=O)[nH]c(=O)n2C (configuration not stated),-0.5,?,-8.1%,8.8,3.8%,-4.2%
CCCCC/C=C\C/C=C\C/C=C\C/C=C\CCCC(=O)O[C@@H](CO)COCCCCCCCCCCCCCCCC,-12.1,2.0%,-7.9%,.,-1.2%,2.2%
Cc1cccc2cc(C(c3nnnn3C3CCCC3)N3CCOCC3)c(=O)[nH]c12 (configuration not stated),8.0,?,-13.7%,-11.9,-3.4%,-2.4%
CCN(CC)S(=O)(=O)c1cccc(S(=O)(=O)N2CCCCC2)c1,-1.9,3.55µM*,-0.7%,?,-1.2%,7.8%
CCOc1cc(/C=N/NS(=O)(=O)c2ccccc2)ccc1OS(=O)(=O)c1ccc(C)cc1,2.3,8.91µM*,-13.0%,-13.6,-4.8%,-4.0%
CC1=C(C(=O)OC(C)C)C(c2c[nH]c3ccccc23)n2ncnc2N1 (configuration not stated),-4.5,14.8%,3.5%,-105.8*,1.8%,0.0%
C=CCn1c2ccccc2n2nc(C)c(=O)nc12,2.6,?,?,-100.0*,-1.9%,0.7%
COc1ccc(N2C(=O)c3ccccc3C2=O)cc1,7.9,4.1%,.,.,3.7%,.
Cc1ccc(NC(=O)CSc2nnc(CN3CCOCC3)n2-c2ccccc2)cc1,-0.2,3.16µM*,-6.1%,?,-0.1%,2.7%
Cc1ccc(N2C(=O)CC(N(O)C3CC(=O)N(c4ccc(C)cc4)C3=O)C2=O)cc1 (configuration not stated),-0.2,2.82µM*,31.6µM*,-0.5,1.5%,?
COc1ccc(C(C)=O)cc1CSc1nc2ccccc2c(=O)n1-c1ccccc1,7.3,?,-11.3%,?,5.8%,6.0%
Cc1ccc(C2C=C(c3ccccc3OC(F)F)Nc3ncnn32)cc1 (configuration not stated),-1.8,?,?,?,21.7%,-6.9%
COc1ccc(N/C=C2\CCc3ccccc3C2=O)cc1,2.5,?,.,.,-16.3%,.
CC(OC(=O)c1nn(C)c(=O)c2ccccc12)C(=O)NCc1ccc2c(c1)OCO2 (configuration not stated),1.4,?,20µM*,-22.8,-1.2%,-11.3%
CCCCN=C1NN=C(c2ccc3c(c2)OCCO3)CS1,2.7,10µM*,.,.,1.4%,.
COc1ccccc1-n1c(C)nc2cc(C(=O)NCCN3CCOCC3)ccc21,1.2[21.1 µM],-2.0%,.,.,1.3%,.
Cc1ccc(-n2c(SCC(N)=O)nc3c([nH]c4ccccc43)c2=O)cc1,6.3,11.2µM*,-5.2%,?,0.0%,-11.5%
c1ccc(-c2cc3c(N4CCOCC4)ncnc3s2)cc1,3.4,?,?,-96.6*,-11.9%,5.4%
O=C(Nc1nc(-c2cc3ccccc3oc2=O)cs1)c1ccc(Br)o1,0.2,?,?,?,-2.0%,20µM*
Cc1ccc(NC(=O)c2ccc(Cl)c(N3C(=O)C=CC3=O)c2)cc1,2.2,3.16µM*,3.55µM*,26.5,1.1%,?
Cc1[nH]c2ccccc2c1SCCNC(=O)c1ccc(Br)o1,-9.4,-2.0%,14.1µM*,?,7.5%,-4.2%
